# Bioassay records from PubChem BioAssay.
# DAX1 inh-1 = inhibitors of DAX1 repression of SF-1 activated StAR promoter; HEK293T StAR-luciferase reporter, SF-1/DAX-1 repression relief; inhibition, % at 6.8 µM; hit rate 1.1% among 370,000; AID 652010;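 active = inhibition above the mean over all tested compounds plus 3 SD, cut at about 3.6% in these data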;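 also: 0% = DAX-1 cells with DMSO and 100% = cells lacking DAX-1 with DMSO; higher inhibition means more luminescence from relief of DAX-1 repression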
# ssDAF-12 act = S. stercoralis DAF-12 activation, primary screen; HEK293 ssDAF-12/GRIP1 lit1-tk-luc reporter, luminescence; % of 3 µM dafachronic acid response; activation, % at 6.8 µM; hit rate 1% among 370,000;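 active = activation above the mean over all tested compounds plus 3 SD, cut at about 0.9% in these data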;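 also: 0% = DMSO-only wells and 100% = 3 µM delta7-dafachronic acid wells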
# DAX1 inh-2 = inhibits human nuclear receptor DAX1 | inhibition, % at 6.75 µM | HEK293 Gal4-DAX1 luciferase reporter, luminescence | hit rate 0.99% among 340,000 | AID 504766;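 active = inhibition above the mean over all tested compounds plus 3 SD, cut at about 4.2% in these data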;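 also: 0% = DAX1-transfected cells with DMSO and 100% = empty-vector control cells with DMSO; inhibition shows as a rise in luminescence from relieved DAX1 repression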
# Target sequence (P51843 207-470 limits assumed): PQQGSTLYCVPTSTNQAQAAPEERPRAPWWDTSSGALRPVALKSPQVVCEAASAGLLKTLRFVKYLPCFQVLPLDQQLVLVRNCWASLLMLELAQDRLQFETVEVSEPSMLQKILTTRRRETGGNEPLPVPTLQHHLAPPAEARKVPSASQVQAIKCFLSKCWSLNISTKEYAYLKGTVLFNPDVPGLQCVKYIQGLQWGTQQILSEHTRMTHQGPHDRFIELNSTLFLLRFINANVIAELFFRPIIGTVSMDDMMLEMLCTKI
# hcDAF-12 act = activators of H. contortus DAF-12 nuclear receptor; AID 652067; hit rate 1.4% among 370,000; activation, % at 6.8 µM; HEK293 hcDAF-12 lit1-tk-luc reporter, luminescence; 0% DMSO, 100% Δ7-dafachronic acid;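 active = activation above the mean of all tested compounds plus 3 SD, cut at about 5.5% in these data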;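 also: 100% = response to 3 µM Δ7-dafachronic acid high control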
# hgDAF12 agonist = activates the H. glycines DAF-12 receptor ligand-binding domain; HEK293 GAL4-hgDAF12 UAS-luciferase reporter, agonist luminescence; normalized to butyrate control; activation, % at 6.8 µM; hit rate 1.8% among 370,000; AID 687014;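 active = activation above a cutoff set at the mean of all screened compounds plus 3 SD, cut at about 10% in these data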;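 also: 0% = DMSO wells and 100% = sodium butyrate wells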
# The depositor's hits bear a star; . = no result given. An excerpt weighted towards active compounds, which were near 4.1% of everything screened.
SMILES,DAX1 inh-1,ssDAF-12 act,DAX1 inh-2,hcDAF-12 act,hgDAF12 agonist
COC(=O)c1ccc(/C=N/Nc2nc3ccccc3[nH]2)cc1,1,-1,0,2,6
CN(C)c1ccc(-c2nnc(SCC3CCCO3)n2C)cc1 (centres undefined),2,0,4.8*,2,8
Cc1nc(-c2ccccc2)nc(-c2ccccc2)n1,0,-1,0,2,1
O=C(Nc1ccc(F)cc1)C(c1ccccc1)N1CCN(CC(=O)N2CCCC2)CC1 (centres undefined),-1,-1,1,-1,2
COc1ccc(/C=C/C2=CC(C)(C)NC(=S)N2)cc1OC,0,-1,-1,-2,-3
Cc1cc(C)nc(N/N=C/c2ccc(Cl)cc2)n1,0,-1,5.0*,0,2
O=C(/C=C/c1ccc2c(c1)OCO2)Nc1nc2ccc(F)cc2s1,2,1,4.8*,3,7
C/C(=N\Nc1ccc([N+](=O)[O-])cc1)c1ccc(N)cc1,1,0,2,2,5
CCCCS(=O)(=O)NCC1CCN(C(=O)C(=O)c2cc3ccccc3o2)CC1,0,-1,.,-1,-2
COc1ccccc1Oc1nc2ccccn2c(=O)c1/C=C(\C#N)C(=O)Nc1c(C)n(C)n(-c2ccccc2)c1=O,0,0,4.8*,2,0
CC(C)(C)c1ccc(S(=O)(=O)N2CCCC(C(=O)N3CCN(Cc4ccccc4)CC3)C2)cc1 (centres undefined),-3,-2,.,-3,-2
C[N+]1(C)CC2=Cc3ccccc3CC2C1 (centres undefined),0,-2,4.8*,-1,-1
Cc1ccc(OCc2cc(C(=O)NCCc3cccnc3)no2)cc1C,-1,-1,0,0,1
O=C(CCl)Oc1ccc2occ(C(=O)c3cccs3)c2c1,1,-1,2,0,7
O=C(COc1ccccc1Cl)Nc1cc(Cl)ccc1O,1,1.6*,4.9*,5.7*,6
Cc1ccc(-n2c(SCC(=O)NN=Cc3c[nH]c4ccccc34)nnc2-c2ccccc2)cc1,-1,0,.,1,-2
COc1ccc(CN(C)C(=O)Cc2c[nH]c3ccccc23)cc1,-1,1,-1,6.1*,1
O=C(/C=C1\OCc2cc(OCc3ccccc3)ccc21)OCc1ccccc1,1,-1,.,0,4
COc1cccc(NC(=O)CSc2nnc(-c3ccc(C)cc3)o2)c1,6.5*,0,6.1*,3,11*
C=CC[C@@H]1NN2C(=O)[C@@H](C)[C@@H]3c4ccccc4C=NN3[C@@H]2c2ccccc21,-1,-1,.,-1,-1
COC(=O)CN1CCN(C(=O)c2csc(-c3ccccc3)n2)CC1,0,-1,.,-1,1
Cc1ccc2nc3n(c(=O)c2c1)-c1cc2ccccc2cc1C(=O)NC3Cc1ccccc1 (centres undefined),3.9*,-1,0,0,2
CC(=O)Nc1ccc2c(c1)-c1ccc(F)cc1C2,0,-1,0,1,4
C=CCN1C(=O)[C@H](CC(=O)NCCc2ccccc2OC)[C@@]2(C(=O)OCC)CCCC=C12,-1,0,.,-1,2
COc1ccc(-n2nnc3c(SCC(=O)N4CCCc5ccccc54)ncnc32)cc1,1,-1,6.3*,-2,-4
SMILES,DAX1 inh-1,ssDAF-12 act,DAX1 inh-2,hcDAF-12 act,hgDAF12 agonist
Cc1cc(C)c2cc3c(N)c(C(=O)N4CCOCC4)sc3nc2c1,0,-1,0,-2,-3
CCOC(=O)c1ccc(NCc2nc3ccccc3n2C)cc1,2,0.9*,2,4,10
CCc1ccc(Oc2cc(C)nc(N)n2)cc1,2,0,1,2,11*
COC(=O)[C@]12C[C@H](CC(=O)NCc3cccc(C(F)(F)F)c3)C(=O)N(CCc3ccc(OC)c(OC)c3)C1=C[C@H](COCc1ccccc1)O[C@@H]2C,-2,-1,.,-4,-2
CC1(C)C2CC[C@]3(C)C(CC=C4[C@@H]5C[C@@](C)(CO)[C@@H](O)C[C@]56C[C@@H](OC6=O)[C@]43C)[C@@]2(C)CC[C@@H]1O (some centres undefined),0,-2,5.5*,-1,1
CC(=O)c1ccc(Nc2ncnc3c2oc2ccccc23)cc1,1,1.0*,2,2,10
Fc1ccc(CC2CCN(c3ncnc4sccc34)CC2)cc1,.,-3,.,-6,-7
CN(Cc1ccccc1)C(=O)OCc1cn(Cc2ccccc2Cl)nn1,0,-1,.,-2,-1
COC(=O)C(Cc1ccc(O)cc1)NS(=O)(=O)Cc1ccccc1 (centres undefined),-1,0,.,1,3
CCOC(=O)CC[C@@]1(C(=O)OCC)C[C@@H](CC(=O)NCCCN2CCCC2=O)C(=O)N2CCCC=C21,2,-1,.,-1,-1
Oc1ccc(Nc2nc(-c3cccnc3)cs2)cc1,.,.,0,.,.
COC(=O)c1sc(=S)n(-c2cc(F)ccc2F)c1N,0,0,4.9*,-1,1
CC(C)COc1cccc(C(=O)Nc2ccc(S(=O)(=O)N3CCOCC3)cc2)c1,0,-2,-1,-2,1
O=C(/C=C/c1ccc(Br)cc1)N1CCN(c2cccc(C(F)(F)F)c2)CC1,2,-1,-1,6.4*,-2
CC(C)c1ccc(N2C(=O)CC(NNC(=O)c3cccnc3)C2=O)cc1 (centres undefined),0,-1,5.6*,0,1
O=C(CN1CCCCC1)NC(=O)NC1CCCCC1,1,-1,0,1,-1
O=C(CC12CC3CC(CC(C3)C1)C2)NC(=S)N1CCCCC1,0,1.2*,1,-1,0
CCOC(=O)C1CCN(c2ncnc3c2cnn3-c2ccccc2)CC1,0,-1,0,-3,-4
CCOc1ccc2nc(SCc3ccc(F)cc3)sc2c1,0,-1,0,0,3
COc1ccc(-c2cc(=O)oc3c(C)c(OCc4nn[nH]n4)ccc23)cc1,1,-1,7.3*,-1,-2
Cc1nn(C(C)(C)C)c(C)c1/C=N/OC(=O)Nc1ccc(Cl)c(Cl)c1,-1,-3,-7,-7,-13
Cc1cc2nc(-c3ccc(SCc4ccc(C(=O)O)cc4)nc3)[nH]c2cc1C,2,-1,2,0,12*
CC1(C)CC(=O)C2=C(C1)OC(N)=C(C#N)[C@@H]2c1ccccc1[N+](=O)[O-],0,1.5*,0,2,4
Cc1nn(-c2ccccc2)c(Cl)c1/C=N/NC(=O)c1cccc(S(=O)(=O)N2CCCC2)c1,1,-1,-1,2,1
C=CCN(Cc1ccc2c(c1)OCO2)C(C#Cc1ccccc1)c1ccccc1C(F)(F)F (centres undefined),-1,-1,.,-1,2
CNc1ccccc1/C(O)=C(\C#N)C(=O)NCc1cccs1,-2,-1,.,-1,3
